{
  "source": "the supplement of paper PMC3334620",
  "note": "Over roughly 33,000 sequences, “E-score (-0.5 to 0.5)” has its median near -0.041; the highest 2% begin near 0.37. Shown is part of a subset that was picked to be rich in the highest values.",
  "data": [
    {"target": "T1, Ecm22 (UniProt Q05958)", "T1 sequence": "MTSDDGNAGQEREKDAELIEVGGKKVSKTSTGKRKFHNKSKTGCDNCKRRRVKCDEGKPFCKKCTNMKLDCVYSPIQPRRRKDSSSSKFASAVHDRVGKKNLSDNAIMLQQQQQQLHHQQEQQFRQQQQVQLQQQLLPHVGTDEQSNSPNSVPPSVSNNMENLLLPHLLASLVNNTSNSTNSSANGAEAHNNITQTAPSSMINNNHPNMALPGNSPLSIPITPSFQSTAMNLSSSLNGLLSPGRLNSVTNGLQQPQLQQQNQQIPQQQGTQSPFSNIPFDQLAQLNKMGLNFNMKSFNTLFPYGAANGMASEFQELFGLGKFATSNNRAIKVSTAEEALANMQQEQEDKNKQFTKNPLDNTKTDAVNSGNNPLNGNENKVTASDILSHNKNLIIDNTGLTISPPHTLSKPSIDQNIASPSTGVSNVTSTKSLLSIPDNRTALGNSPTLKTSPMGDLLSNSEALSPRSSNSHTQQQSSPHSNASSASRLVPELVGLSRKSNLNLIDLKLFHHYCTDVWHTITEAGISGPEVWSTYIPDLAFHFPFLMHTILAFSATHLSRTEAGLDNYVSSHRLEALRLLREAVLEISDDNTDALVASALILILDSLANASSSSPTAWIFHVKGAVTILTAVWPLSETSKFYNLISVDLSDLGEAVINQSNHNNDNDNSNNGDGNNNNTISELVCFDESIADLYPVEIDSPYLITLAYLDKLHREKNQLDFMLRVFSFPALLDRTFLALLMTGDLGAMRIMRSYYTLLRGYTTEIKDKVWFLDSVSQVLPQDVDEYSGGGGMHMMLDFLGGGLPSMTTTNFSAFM", "assay": "PBM E-score (8-mer binding enrichment) (E-score (-0.5 to 0.5)); higher = stronger / more preferred TF binding", "settings": "protein concentration: 200 nM; construct: GST-full length", "method": "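Universal 'all 10-mer' protein binding microarrays (Agilent AMADID 015681) probed with GST-tagged S. cerevisiae TFs (full-length or DBD) made by in vitro transcription/translation (PURExpress), about 100-200 nM. Bound TF was detected with fluorescent anti-GST. Each ungapped 8-mer (which stands for itself and its reverse complement) is scored by the PBM enrichment score (E-score), a modified Wilcoxon-Mann-Whitney statistic from -0.5 to +0.5, computed with the Universal PBM Analysis Suite. Scale: above 0.35 generally sequence-specific binding.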", "values": [
      {"sequence": "CTACGACC", "PBM E-score": 0.413},
      {"sequence": "CTGTACAA", "PBM E-score": -0.0518},
      {"sequence": "CTTCTGGC", "PBM E-score": -0.199},
      {"sequence": "AGACGACG", "PBM E-score": 0.23},
      {"sequence": "CGTTCCGC", "PBM E-score": 0.458},
      {"sequence": "TGACGAAA", "PBM E-score": 0.061},
      {"sequence": "CGCAAGCG", "PBM E-score": 0.142},
      {"sequence": "AACCCAGC", "PBM E-score": -0.207},
      {"sequence": "CAACGAAG", "PBM E-score": 0.277},
      {"sequence": "CCCGTAGA", "PBM E-score": -0.00351},
      {"sequence": "AACGACGG", "PBM E-score": 0.444},
      {"sequence": "ACGAGGAT", "PBM E-score": 0.387},
      {"sequence": "AGCGCTAT", "PBM E-score": -0.048},
      {"sequence": "ACCTAGAG", "PBM E-score": -0.00033},
      {"sequence": "CTGTGCCA", "PBM E-score": -0.185},
      {"sequence": "CACGAAAA", "PBM E-score": 0.153},
      {"sequence": "CTTACGAA", "PBM E-score": 0.391},
      {"sequence": "AGTTCCAG", "PBM E-score": -0.172},
      {"sequence": "CTCGTAAC", "PBM E-score": 0.428},
      {"sequence": "CCCTTCTC", "PBM E-score": -0.218},
      {"sequence": "GGAACGGA", "PBM E-score": 0.435},
      {"sequence": "CGTTCATA", "PBM E-score": 0.386},
      {"sequence": "CGACCGCC", "PBM E-score": 0.137},
      {"sequence": "CTGCAGGA", "PBM E-score": -0.245},
      {"sequence": "AGATAGCT", "PBM E-score": -0.0945},
      {"sequence": "CTACGGGC", "PBM E-score": -0.0464},
      {"sequence": "ACTCGTCA", "PBM E-score": 0.0424},
      {"sequence": "GAAACGAC", "PBM E-score": 0.41},
      {"sequence": "CTGCCTCA", "PBM E-score": -0.257},
      {"sequence": "GTTTACGA", "PBM E-score": 0.46},
      {"sequence": "GCGACGCA", "PBM E-score": 0.173},
      {"sequence": "AGACAGCA", "PBM E-score": -0.143},
      {"sequence": "AAATACGA", "PBM E-score": 0.451},
      {"sequence": "AAGAGCGT", "PBM E-score": 0.0857},
      {"sequence": "CACTGGGG", "PBM E-score": -0.267},
      {"sequence": "ATCGTAAG", "PBM E-score": 0.308},
      {"sequence": "CGGGAATA", "PBM E-score": 0.0624},
      {"sequence": "ACCGACGG", "PBM E-score": 0.196},
      {"sequence": "TTCAAGAA", "PBM E-score": 0.0932},
      {"sequence": "AGAGACGC", "PBM E-score": 0.0019},
      {"sequence": "CGACAAAG", "PBM E-score": 0.192},
      {"sequence": "ACGTAAAA", "PBM E-score": 0.243},
      {"sequence": "TACGAGAA", "PBM E-score": 0.462},
      {"sequence": "ACTGGAAA", "PBM E-score": -0.0956},
      {"sequence": "ACAAACGG", "PBM E-score": 0.226},
      {"sequence": "AAAACGAC", "PBM E-score": 0.363},
      {"sequence": "CTAAGCGC", "PBM E-score": 0.0189},
      {"sequence": "ACGGTAAC", "PBM E-score": 0.151},
      {"sequence": "AGTACAAC", "PBM E-score": 0.0262},
      {"sequence": "CCGTTCCC", "PBM E-score": 0.464},
      {"sequence": "ACAATAAT", "PBM E-score": -0.0625},
      {"sequence": "CAAGATCG", "PBM E-score": 0.122},
      {"sequence": "GGTATAGA", "PBM E-score": -0.0121},
      {"sequence": "GTCTGGTA", "PBM E-score": 0.00642},
      {"sequence": "AGCGTATC", "PBM E-score": 0.0945},
      {"sequence": "CGCACGCA", "PBM E-score": 0.141},
      {"sequence": "CGCGTTCA", "PBM E-score": 0.185},
      {"sequence": "TGTACCAA", "PBM E-score": 0.036},
      {"sequence": "AGCGAGTG", "PBM E-score": 0.324},
      {"sequence": "CCGTTAGA", "PBM E-score": 0.0314},
      {"sequence": "AGTCGTTC", "PBM E-score": 0.425},
      {"sequence": "CAAGCCGA", "PBM E-score": 0.0727},
      {"sequence": "GTTCGTTA", "PBM E-score": 0.356},
      {"sequence": "AACATACT", "PBM E-score": 0.0945},
      {"sequence": "CACCGGAC", "PBM E-score": 0.112},
      {"sequence": "CAACGAAC", "PBM E-score": 0.272},
      {"sequence": "GCACGGTA", "PBM E-score": -0.0289},
      {"sequence": "ATAAGCGA", "PBM E-score": 0.332},
      {"sequence": "AATTCGTC", "PBM E-score": 0.0772},
      {"sequence": "CTAACGAA", "PBM E-score": 0.219},
      {"sequence": "CAGGTACA", "PBM E-score": -0.23},
      {"sequence": "GTAGGGGA", "PBM E-score": -0.206},
      {"sequence": "ACCGGATC", "PBM E-score": -0.0309},
      {"sequence": "CACAACTC", "PBM E-score": 0.144},
      {"sequence": "CTACGAAG", "PBM E-score": 0.297},
      {"sequence": "AGTTCGTA", "PBM E-score": 0.449},
      {"sequence": "ACCGTATC", "PBM E-score": 0.346},
      {"sequence": "GAGTCGTA", "PBM E-score": 0.43},
      {"sequence": "GACGACAC", "PBM E-score": -0.0609},
      {"sequence": "CCGTCGGA", "PBM E-score": 0.0756},
      {"sequence": "GTGAACAA", "PBM E-score": 0.198},
      {"sequence": "ATCCGTTA", "PBM E-score": 0.177},
      {"sequence": "TAGTCAGA", "PBM E-score": -0.276},
      {"sequence": "CTACGAGA", "PBM E-score": 0.385},
      {"sequence": "CCACGAGA", "PBM E-score": -0.117},
      {"sequence": "ATCGTTGG", "PBM E-score": -0.0634},
      {"sequence": "ACCGAGAT", "PBM E-score": 0.178}
    ]}
  ]
}
